An excerpt weighted towards active compounds, which were near 10% of everything screened.
SW480 rereplic – inducers of DNA re-replication in SW480 colon cancer cells | AID 624297 | SW480 DNA re-replication, Hoechst DNA content imaging, 48 h | actives 1.8% (n = 340,000) | Potency, µM (top dose mostly 46.1 µM), for inactives: at the highest dose re-replication activation, actives largely listed as activators; note: % of control where 0% means no effect; nearly all actives have a fitted effect of over 55% in size
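Image-based read-out: total Hoechst fluorescence of nuclei (405 nm excitation, 500-530 nm emission), with hits raising the fraction of high-intensity nuclei. SW480 colon cells incubated 48 hr with compounds at 37 C.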
ELG1 DNA repair – blocks ELG1-dependent DNA repair in HEK293T cells. actives 2.3% (n = 330,000). HEK293T ELG1-luciferase reporter, luminescence, 16 h; DNA damage induced by 5-fluorouridine. Potency, µM (doses to about 46.1 µM), for inactives: at the top dose activity change, negative = inhibition, most hits filed as inhibitors; note: % is set by controls: 0 for no effect and ±100 for the full control effect; nearly all actives have a fitted effect of over 55% in size
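Luminescence from the luciferase reporter, measured 30 min after ONE-Glo reagent at room temperature, was the read-out. Beforehand, 2,000 cells per well were exposed for 16 hr at 37 °C to 5-fluorouridine together with compound or vehicle.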
RORg inh – blocks mouse ROR gamma transcriptional activity; Drosophila S2 Gal4-RORgamma UAS-luciferase reporter, 20 h; AID 2551; P51450; actives 5.4% (n = 310,000); Potency, µM (top dose mostly 53.6 µM), without a hit: top-dose activity change, negative = inhibition, usual class: inhibitors; note: % is set by controls: 0 for no effect and ±100 for the full control effect; nearly all actives have a fitted effect of over 60% in size
Target sequence (P51450 whole entry, looked up, the tested form may be a part): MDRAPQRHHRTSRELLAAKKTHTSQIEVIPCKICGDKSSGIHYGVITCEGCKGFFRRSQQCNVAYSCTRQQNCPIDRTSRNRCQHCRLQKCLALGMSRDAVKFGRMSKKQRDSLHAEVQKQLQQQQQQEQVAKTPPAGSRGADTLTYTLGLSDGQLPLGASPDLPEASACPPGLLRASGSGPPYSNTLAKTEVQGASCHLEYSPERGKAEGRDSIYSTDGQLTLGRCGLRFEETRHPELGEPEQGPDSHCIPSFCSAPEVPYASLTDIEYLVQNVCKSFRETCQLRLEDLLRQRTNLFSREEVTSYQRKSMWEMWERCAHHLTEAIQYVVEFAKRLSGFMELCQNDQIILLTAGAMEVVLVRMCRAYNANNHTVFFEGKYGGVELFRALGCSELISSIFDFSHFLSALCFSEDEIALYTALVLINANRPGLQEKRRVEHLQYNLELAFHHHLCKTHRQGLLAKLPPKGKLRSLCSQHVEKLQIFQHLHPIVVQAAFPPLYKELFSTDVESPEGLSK
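Read-out: Photinus luciferase luminescence; inhibitors lower reporter signal. Insect Schneider cells with Gal4-ROR gamma fusion under metallothionein promoter, UAS reporter; 700 uM final copper sulfate induction, 20 hr, ambient temperature.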
VP16 counter – counter-screen for ROR gamma inhibitors: Gal4-VP16 reporter | Drosophila S2 Gal4-VP16 UAS-luciferase, luminescence, 20 h | Potency, µM (series often up to 53.6 µM), for the others: at the highest dose activity, negative = inhibition, usual class: inhibitors | actives 3.5% (n = 310,000);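 note: Gal4-VP16 expression switched on by copper sulfate through the metallothionein promoter; % is set by controls: 0 for no effect and ±100 for the full control effect; nearly all actives have a fitted effect of over 50% in size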
MCF10A rereplic – inducers of DNA re-replication in MCF 10A breast cells. MCF 10A DNA re-replication, Hoechst nuclear intensity, 48 h. Potency, µM (top dose mostly 46.1 µM), for the others: at the top dose activity, positive = re-replication, actives largely listed as activators. actives 2.9% (n = 350,000). AID 624296; note: % of control where 0% means no effect; nearly all actives have a fitted effect of over 50% in size
* = called active by the depositor; ? = inconclusive; nt = not tested or not shown; [ ] = dose if it differs, or a comment. Calls come from the whole dose curve; as a rule, active = well fitted curve in the direction sought with a large enough effect; inconclusive = small, poorly fitted or top-dose-only effect, or another doubt; inactive = no such curve, though single readings can be large; an effect the other way counts as inactive or inconclusive. Potency is the fitted concentration of half-maximal effect.

SMILES	SW480 rereplic	ELG1 DNA repair	RORg inh	VP16 counter	MCF10A rereplic
CCOC(=O)c1ccc2nc(NC(=O)c3ccco3)sc2c1	?	?	8.2%	3.4%	20.6µM*
O=C(Nc1ccc(N2CCCCC2)c(C(=O)O)c1)c1ccco1	-5.7%	?	-2.1%	14.4%	-1.0%
COc1ccccc1CN1CC(C(=O)N(C)Cc2[nH]c3ccccc3c2C)CCC1=O (centres undefined)	-4.1%	-0.3%	41.2%	1.4%	5.3%
CCn1nc(C)c(/C=N/NC(=S)Nc2ccc(Cl)cc2Cl)c1C	?	?	1.78µM*	6.31µM*	13.3%
C=C(C)CN=C1SC(C(=O)Nc2sc3c(c2C(=O)OC)CCC3)C(N)=C1C(N)=O (centres undefined)	?	-0.4%	?	-10.4%	4.11µM*
O=C(Nc1ccc(NC(=O)c2cccs2)cc1Cl)c1ccco1	2.8%	?	?	-7.1%	-5.6%
O=C(O)CCC(=O)c1ccc2c(c1)OCCO2	1.7%	23.8%	-10.8%	-2.9%	3.2%
O=C(CSc1nnc(-c2cccnc2)n1Cc1ccco1)N1c2ccccc2Sc2ccccc21	-6.8%	?	12.6µM*	?	8.9%
CCOc1ccc(C(C)NC(=S)NC2CCCCC2)cc1OCC (centres undefined)	-3.4%	23.1µM*	7.08µM*	14.1µM*	-1.4%
COc1ccc(Cl)cc1NC(=O)COC(=O)/C=C/c1c(C)nn(C2CCS(=O)(=O)C2)c1Cl (centres undefined)	5.2%	13µM*	?	-27.3%	-5.1%
COc1cccc2cc(C(C)N(CCCN3CCOCC3)C(=O)Nc3ccccc3)oc12 (centres undefined)	1.7%	-2.5%	2.5%	-3.1%	4.6%
Cn1cc(C2NC(=O)c3ccccc3N2)c2ccccc21 (centres undefined)	5.8µM*	nt	nt	nt	2.91µM*
COC(=O)c1cn(C(=O)c2cc(Cl)ccc2Cl)c2ccccc12	2.1%	-25.7%	4.8%	0.3%	5.9%
COc1ccc(OC)c2c1cc(C(=O)N[C@@H](C)C(=O)N[C@@H](C(=O)O)c1ccccc1)n2C	-12.7%	0.5%	28.5%	-5.6%	1.8%
Cc1cc(C)cc(N2C(=O)CC(Sc3nnnn3-c3ccccc3)C2=O)c1 (centres undefined)	2.3%	18.6%	?	7.08µM*	?
Cc1cc(Br)ccc1NC(=O)CNC(=O)Cn1ncc(Cl)c(Cl)c1=O	?	7.6%	-30.5%	?	1.16µM*
O=C(CCCN1C(=O)/C(=C/c2ccccc2)SC1=S)Nc1cccc(O)c1	16.5%	?	?	7.08µM*	?
Cc1ccc(-c2nnc(N3CCCCC3)c3ccccc23)cc1S(=O)(=O)NCC1CCCO1 (centres undefined)	1.0%	?	-20.3%	?	-2.0%
O=C(C1CCN(S(=O)(=O)c2cccc3cccnc23)CC1)N1CCN(c2ccccn2)CC1	-2.0%	-18.3%	26.0%	-5.4%	2.6%
Cc1ccc2cccc(OCC(=O)Nc3cccc(S(=O)(=O)N4CCCC4)c3)c2n1	1.6%	18.3µM*	nt	nt	?
S=C(Nc1cccc(Cl)c1)Nc1ccccc1Oc1ccccc1	15.1%	3.6%	10µM*	?	?
COc1ccc(C(=O)Nc2ccc(NC(=O)c3cccs3)cn2)cc1	-4.6%	?	0.224µM*	8.6%	3.9%
CCc1nc(SCC(=O)Nc2sc(C)c(C)c2C(=O)OC)c2ccccc2n1	nt	-15.1%	-4.0%	-0.6%	nt
N#CCc1ccc(NC(=O)/C=C/c2ccc([N+](=O)[O-])o2)cc1	?	?	-14.9%	-15.0%	16.4µM*
O=C(Cc1csc(N2CCOCC2)n1)N/N=C/c1ccc(O)c(O)c1O	-8.6%	13µM*	-0.8%	-7.1%	-1.1%
SMILES	SW480 rereplic	ELG1 DNA repair	RORg inh	VP16 counter	MCF10A rereplic
CCC(C)Sc1ccc(-c2nc3ccc(C)cn3c2NC2CCCCC2)cc1 (centres undefined)	-21.6%[9.22 µM]	0.5%	nt	nt	?
c1ccc(CCNc2nc(-c3ccccn3)nc3ccccc23)cc1	?	4.11µM*	0.251µM*	4.47µM*	11.0%
COc1ccc(OCC(=O)NC(=S)Nc2ccc(S(=O)(=O)Nc3cc(OC)nc(OC)n3)cc2)cc1	12.2%	-8.0%	3.1%	0.7%	1.5%
O=C1NC(=O)/C(=C/c2cc3c(cc2Br)OCO3)S1	22.1%	-4.2%	6.0%	8.9%	3.0%
c1ccc(-c2nc(CSc3n[nH]c(-c4cccs4)n3)cs2)cc1	-1.4%	-4.1%	31.6µM*	4.7%	6.0%
Cc1cc(N2CCCCC2)nc(NCc2ccccc2)n1	?	?	20µM*	?	?
CCCCC1(C)OC(=O)C(=Cc2c[nH]c3ccccc23)C(=O)O1 (centres undefined)	?	16.6%	8.0%	27.7%	0.5%
CC(/C=C/c1ccco1)=N\NC(=O)c1cc(Cl)ccc1O	?	-15.5%	8.91µM*	?	?
CCCc1c(C(=O)NNc2cccc(Cl)c2)cnn1-c1ccccc1	-15.1%	?	26.0%	4.6%	?
N/C(=N\c1nc2ccccc2o1)NC(=O)c1ccccc1Br	-0.8%	?	0.891µM*	-32.2%	-2.0%
COc1cc(/C=N/NC(=O)c2ccc3c(c2)OCCO3)cc(Cl)c1O	-22.0%	?	-31.3%	-9.2%	-1.5%
Cc1cccc2nc(CNC(=O)C3CCC(=O)N(Cc4ccccc4F)C3)cn12 (centres undefined)	-4.2%	15.5%	-1.7%	-8.2%	-1.0%
COc1ccc([C@H]2CC(=O)C=C(c3cccc(Br)c3)C2)cc1OC	1.9%	18.3µM*	nt	nt	5.5%
O=C1C2C3C=CC(C2C(=O)N1c1cccc(O)c1)C1C2C(=O)N(c4cccc(O)c4)C(=O)C2C31 (centres undefined)	-94.4%	4.3%	15.9%	5.5%	?
Cc1ccc(S(=O)(=O)CCC(=O)Nc2nnc(-c3ccc(F)cc3)o2)cc1	?	0.0%	nt	nt	?
Brc1cccc(Cn2c(-c3cncs3)nc3ccccc32)c1	2.1%	2.8%	8.91µM*	8.91µM*	27.5%
COc1ccc(S(=O)(=O)Nc2ccccc2)cc1	20.0%	nt	nt	nt	0.4%
O=C(c1cccnc1)N1CCN(Cc2ccc3ccccc3c2)CC1	0.1%	-22.4%	7.1%	4.4%	18.4µM*
CCC(C(=O)Nc1cnccn1)c1ccccc1 (centres undefined)	-3.9%	0.1%	-1.7%	-8.8%	11.1%
CC(C)(C)c1cn(-c2ccc(Cl)cc2)c(=S)[nH]1	2.8%	8.9%	4.47µM*	5.62µM*	6.3%
CC(C)Cn1c(/C=C/c2ccccc2)nc2ccccc21	5.0%	?	11.2µM*	11.2µM*	7.6%
COc1ccc(NC(=O)C2CCN(S(=O)(=O)c3cn(C)nc3C)CC2)cc1	-19.9%	27.1%	-6.0%	-17.4%	28.4%
Cn1c(SCC(=O)Nc2nccs2)nnc1-c1ccc(S(=O)(=O)N2CCCC2)cc1	-3.3%	-8.6%	0.2%	-0.8%	-3.7%
O=C(c1ccc(-c2cc(O)c3ncccc3c2)cc1)N1CCNCC1	?	?	nt	nt	7.7%
